This passage reports Potency results from PubChem BioAssay (NCATS).

Results filed as inconclusive are left out. Entries that show only a call come without a potency. The source made the active and inactive calls. The call rests on the fitted dose curve; in most records, active means well fitted curve in the direction sought with a large enough effect; inconclusive means small, poorly fitted or top-dose-only effect, or another doubt; inactive means no such curve, though single readings can be large; an effect the other way counts as inactive or inconclusive.

For test [1], the system named is Zika virus NS2B-NS3 protease. In words: Primary screen GU AMC qHTS for Zika virus inhibitors (AID 1347154). Further: nearly all actives have a fitted effect of over 70% in size. The procedure, abridged:
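Unlinked Zika NS2B hydrophilic domain–NS3 protease complex at 25 nM in 10 mM Tris-HCl pH 8.0, 0.01% Tween 20, with an AMC peptide substrate. Fluorescence change (340/450 nm) over 15 min at room temperature, normalized to controls, fitted to 4-parameter Hill.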
(qHTS replaces the single test concentration by a dilution series.)

Test [2] can be described thus: Primary qHTS for small molecule stabilizers of the endoplasmic reticulum resident proteome: Secreted ER Calcium Modulated Protein (SERCaMP) assay (AID 1508630). A digest of the protocol: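 GLuc-SERCaMP-expressing SH-SY5Y cells, pretreated 16 h with compound, are challenged with thapsigargin to empty ER calcium stores; after 4 h, coelenterazine is added directly to the medium and luminescence is imaged.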

`N[C@@H](Cn1c2c(c(=O)[nH]c1=O)CCC2)C(=O)O`: the Potency result in test [1] and in test [2] was “inactive” throughout.
